Records with an inconclusive call do not appear. Values without a mark were called inactive. Activity calls are given as the source filed them. Calls follow the shape of the dose curve; as a rule, active = well fitted curve in the direction sought with a large enough effect; inconclusive = small, poorly fitted or top-dose-only effect, or another doubt; inactive = no such curve, though single readings can be large; an effect the other way counts as inactive or inconclusive.
Test system: not listed separately
Assay: qHTS for Inhibitors of Ubiquitin-specific Protease USP2a Using CHOP2 as the Reporter: Cytotox Assay (AID 652170); also: nearly all actives have a fitted effect of over 70% in size; also: potency is read from the fitted curve at half-maximal effect;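 as to activity change, negative = cytotoxicity: HCT116 human colon cancer cells at 600 per well; plate controls were DMSO-treated cells for no effect and wells without cells for full effect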
Settings: HCT116 viability, CellTiter-Glo luminescence, 72 h; series mostly up to 46.1 µM; activity change, negative = cytotoxicity: at the top concentration
Summary of the method: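 Cytotoxicity read as ATP luminescence (CellTiter-Glo) after 72 hr compound treatment at 37 deg C. Cells: HCT116, 600/well in DMEM plus 10% FBS. Normalization between DMSO-treated cells and cell-free wells.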

Structure (SMILES)	Potency	activity change, negative = cytotoxicity [%]
Cc1ccc(S(=O)(=O)Nc2cc(F)c(F)cc2C(=O)Nc2nc(-c3ccccc3)cs2)cc1	2960 nM (active)	
Cc1ccc(S(=O)(=O)Nc2cnccc2C(=O)Nc2nc(-c3ccncc3)cs2)cc1		11.6
Cc1ccc(S(=O)(=O)Nc2cnccc2C(=O)Nc2ccc(N3CCOCC3)cc2)cc1		5.56
O=c1[nH]c(CN2CCOCC2)nc2sc3c(c12)CCCC3		14.9
COc1ccc(C(=O)Nc2nc(-c3ccccc3)cs2)c(OC)c1		12

Molecular target: Calcium and integrin-binding protein 1 (Homo sapiens) (UniProt Q99828)
Sequence (Q99828 whole entry, looked up): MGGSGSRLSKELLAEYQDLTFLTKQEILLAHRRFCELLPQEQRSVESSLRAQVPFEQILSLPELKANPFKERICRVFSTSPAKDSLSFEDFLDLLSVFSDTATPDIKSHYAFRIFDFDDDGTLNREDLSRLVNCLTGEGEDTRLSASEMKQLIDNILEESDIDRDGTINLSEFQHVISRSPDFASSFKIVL
Assay: Primary qHTS for Identification of Calcium Integrin Binding Protein 1 (CIB1) Competitor (AID 1508620);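 also: GST tagged CIB1 binding a fluorescein labelled alphaIIb integrin peptide tracer; top concentration of the series differs between compounds; % is scaled to controls: 0 for no effect and ±100 for the full control effect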
Settings: CIB1-GST / FITC-alphaIIb peptide fluorescence polarization; series mostly up to 114 µM; activity change, negative = inhibition: at the top concentration
Summary of the method: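 Fluorescence polarization competition: GST-tagged CIB1 (1 uM final) preincubated with compound 15 min at room temperature, then FITC-labelled alphaIIb peptide (100 nM final) added. After 15 min at room temperature, polarization read at Ex 480/Em 540.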

Structure (SMILES)	activity change, negative = inhibition [%]
Cc1nc(Nc2ccccc2)c2nc(-c3ccccc3)n(CCCN3CCCCC3C)c2n1 (configuration not stated)	-1.66
CCCn1c(C)nc2c(NC(C)CCCN(CC)CC)nc(C)nc21 (configuration not stated)	-3.47
O=C(Nc1ccc(S(=O)(=O)Nc2nccs2)cc1)C1CCC2(CC1)CC2	1.2
CCN(CC)CCCn1c(-c2ccccc2)nc2c(NCc3ccccc3)nc(C)nc21	2.74
CCCCNc1nc(C)nc2c1nc(-c1ccccc1)n2CCN(C)C	6.27
CCCn1c(-c2ccc(F)cc2)nc2c(NC(C)CN(C)C)nc(C)nc21 (configuration not stated)	4.3
O=C(Nc1ccc(S(=O)(=O)Nc2nc(-c3ccccc3)cs2)cc1)c1ccc2ccccc2c1	-1.79
Cc1ccc(-c2cc(C(=O)Nc3cccc(Cl)c3)c3ccccc3n2)cc1C	5.84
CCN(CC)CCCCn1c(-c2ccccc2)nc2c(N3CCOCC3)nc(C)nc21	4.47
Cc1nc(N2CCOCC2)c2nc(-c3ccccc3)n(C(C)CN(C)C)c2n1 (configuration not stated)	0.881
Cc1ccc(S(=O)(=O)Nc2ccccc2C(=O)Nc2nccs2)cc1	-13.6
CCCn1c(-c2ccc(F)cc2)nc2c(NCCCN(CC)CC)nc(C)nc21	1.69
